Most compounds without a hit are left out; they make up all but 3.2% or so of the library.
TcdB inh – blocks C. difficile toxin B glycohydrolase activity. TcdB glycohydrolase enzymatic assay, plate reader. inhibition, % at 9.99 µM. hit rate 0.24% among 350,000; in the data active = inhibition above about 10%
Y pestis TopoI – blocks Yersinia pestis topoisomerase I activity; Y. pestis Topo-I cleavage product accumulation, plate reader; hit rate 0.064% among 360,000; activity, % at 10 µM; in the data active = activity above about 50%, passing the limit was not always enough
Mtb FBA inh – inhibits M. tuberculosis FBA enzyme. purified M. tuberculosis FBA, fluorescence read-out. inhibition, % at 1 µM. hit rate 2.3% among 360,000; in the data active = inhibition above about 27%;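 note: 0% = vehicle and 100% = reference inhibitor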
Target sequence (P9WQA3 whole entry, looked up): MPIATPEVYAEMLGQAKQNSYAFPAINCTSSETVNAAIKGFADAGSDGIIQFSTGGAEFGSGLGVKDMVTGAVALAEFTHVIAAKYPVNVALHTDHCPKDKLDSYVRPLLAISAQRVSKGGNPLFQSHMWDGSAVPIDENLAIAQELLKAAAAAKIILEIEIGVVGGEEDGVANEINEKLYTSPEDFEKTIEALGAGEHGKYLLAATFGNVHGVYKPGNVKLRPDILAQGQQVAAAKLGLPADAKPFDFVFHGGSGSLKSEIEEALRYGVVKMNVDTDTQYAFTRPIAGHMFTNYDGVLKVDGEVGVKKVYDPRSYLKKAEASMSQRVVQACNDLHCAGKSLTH
PrPC surface inh – inhibitors of human cell surface prion protein PrPC; P04156; TR-FRET read-out; inhibition, % at 13.8 µM; hit rate 0.43% among 370,000; AID 720596; in the data active = inhibition above about 24%; note: 0% = median of the test wells and 100% = reference compound wells
GDH-TPI inh – counter-screen for M. tuberculosis FBA inhibitors: GDH-TPI coupled enzymes; GDH-TPI coupled enzyme counterscreen, NADH absorbance; inhibition, % at 4.8 µM; hit rate 1.2% among 360,000; AID 588335; in the data active = inhibition above about 30%;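 note: 0% = DMSO wells and 100% = wells lacking the enzyme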
Numbers without * were called inactive; . = no result given; + = active, no number.

SMILES	TcdB inh	Y pestis TopoI	Mtb FBA inh	PrPC surface inh	GDH-TPI inh
CCCN1CCN(C(=O)c2cc3c(s2)-c2ccccc2OC3)CC1	1.2	23.1	186.4*	13.2	32.7*
O=C(Nc1ccccc1)N(CCN1CCOCC1)Cc1cccc(Cl)c1	-1.8	72.6*	1.5	0.8	1.2
CN(C)CCCn1c(=S)[nH]c2ccccc2c1=O	0.8	6.3	2.4	-11.3	3.8
COCc1cc(C)nc2sc(C(=O)Nc3nccs3)c(N)c12	1.8	4.2	2.7	-12.6	25.5
Cc1onc(-c2ccccc2)c1C(=O)N/N=C/c1cn(C)c2ccccc12	13.4*	11.7	-3.4	6.9	10.6
COc1ccc(/C=N/N=C2\SCC(=O)N2c2c(C)n(C)n(-c3ccccc3)c2=O)cc1OC	0.4	7.7	-2.1	-5.6	40.6*
C/C(=N\NC(=O)c1ccc(N2CCCC2=O)cc1)c1ccccc1	3.0	4.0	-0.4	5.4	-5.9
CCC(=O)Nc1ccc2c(c1)C(=O)N(C)[C@@H]1CC[C@H](CC(=O)NCCc3ccccc3)O[C@@H]1CO2	0.8	.	.	.	.
COCCNC(=O)C1CCN(S(=O)(=O)c2c(C)noc2/C=C/c2cccs2)CC1	0.8	6.7	0.4	-2.4	39.2*
O=c1[nH]c2cc3c(cc2cc1C(c1nnnn1C1CCCCC1)N1CCSCC1)OCCO3 (stereo unspecified)	.	-7.2	28.2*	-1.6	20.4
Fc1ccc(C2=CC(c3ccc(Br)o3)n3ncnc3N2)cc1 (stereo unspecified)	.	0.5	42.8*	.	11.3
O=C(C[C@@H]1C[C@@H]2c3cc(NC(=O)c4ccc5c(c4)OCO5)ccc3O[C@@H]2[C@@H](CO)O1)NCc1cccc(F)c1	16.8*	.	.	.	.
C[C@@H]1CN([C@@H](C)CO)C(=O)c2cc(NS(C)(=O)=O)ccc2O[C@@H](C)CCCCO[C@H]1CN(C)S(=O)(=O)c1ccc(F)cc1	1.0	.	.	.	.
O=C(N/N=C/C=C/c1ccco1)c1ccccc1Cl	-0.3	3.7	0.4	-1.6	27.4
C[C@H](CO)N1C[C@H](C)[C@@H](CN(C)S(=O)(=O)c2cn(C)cn2)Oc2ccc(NC(=O)CCN3CCOCC3)cc2CC1=O	-4.2	.	.	.	.
CCOc1ccc(N=c2cc(-c3ccc(OC)cc3)oc3ccccc23)cc1	-0.1	0.7	21.9	-5.1	14.2
CN1CCN(CCCNC(=O)c2ccc3c(c2)N(Cc2ccc(F)cc2)CCS3)CC1	0.5	-16.1	158.5*	-10.6	7.0
CC(c1ccco1)N(C(=O)c1cc(Cl)cc(Cl)c1)c1ccccn1 (stereo unspecified)	2.0	14.1	0.9	3.5	0.8
O=C(C[C@@H]1C[C@@H]2c3cc(NC(=O)c4cccnc4)ccc3O[C@@H]2[C@@H](CO)O1)NC1CCCC1	-0.7	.	.	.	.
O=C(C[C@@H]1C[C@H]2c3cc(NC(=O)Nc4ccccc4)ccc3O[C@H]2[C@H](CO)O1)NCc1ccccc1	11.6*	.	.	.	.
COc1cc(/C=C2\S/C(=N/S(=O)(=O)Cc3ccccc3)NC2=O)c([N+](=O)[O-])cc1OC	-2.2	4.5	-4.4	-0.5	33.1*
Cc1ccc(NC(=O)C(=O)NCc2ccc(/C=C(/C#N)C(=O)NCc3cccnc3)o2)cc1	.	37.3	-0.1	3.6	32.1*
CCCn1c(-c2cccs2)nc2nc3ccccc3nc21	.	18.1	+	-41.3	30.6*
CC(=O)c1cc2c(C)cc(=O)oc2cc1O	0.4	4.3	9.0	-2.1	17.2
CC(=O)c1ccc(N2CCN(C(=O)C3CCCN(c4ncnc5c4nc4n5CCCCC4)C3)CC2)cc1 (stereo unspecified)	0.7	22.1	2.8	-5.4	31.0*
SMILES	TcdB inh	Y pestis TopoI	Mtb FBA inh	PrPC surface inh	GDH-TPI inh
CCn1c(O)c(N=Nc2ccc(Cl)c(C(=O)O)c2)c2ccccc21	-0.2	3.8	-19.5	1.2	35.0*
CC(C)CC#Cc1cnc2c(c1)C(=O)N([C@@H](C)CO)C[C@H](C)[C@@H](CN(C)Cc1ccccc1F)O2	0.0	.	.	.	.
CCN1[C@H](C(=O)NCC2CC2)[C@@H](CO)[C@@H]2Cn3c(ccc(-c4ccccc4)c3=O)[C@@H]21	-1.8	.	.	.	.
O=C(C[C@@H]1C=C[C@H](NC(=O)Nc2ccc(F)cc2)[C@@H](CO)O1)NCc1ccccn1	0.7	.	.	.	.
COc1ccc(C(C[N+](=O)[O-])C2(c3ccc(OC)c(OC)c3)C(=O)c3ccccc3C2=O)cc1 (stereo unspecified)	.	-0.9	-3.2	.	40.7*
C[C@H](CO)N1C[C@H](C)[C@@H](CN(C)S(C)(=O)=O)OCCCC[C@H](C)Oc2ccc(NC(=O)NC3CCCCC3)cc2C1=O	0.2	.	.	.	.
CO[C@H](CN(C)S(=O)(=O)c1ccc(F)cc1)[C@H](C)CN(C(=O)Nc1ccccc1F)[C@H](C)CO	-5.0	.	.	.	.
Cc1nc(C)c(C(=O)N/N=C/c2cn(C)c3ccccc23)s1	.	0.4	-2.2	7.1	33.8*
CN1/C(=C/C(=O)COC(=O)C2COc3ccccc3O2)C(C)(C)c2ccccc21 (stereo unspecified)	-0.5	18.4	3.4	7.5	31.6*
C[C@H](CO)N1C[C@H](C)[C@@H](CN(C)S(=O)(=O)c2cccs2)Oc2ccc(NC(=O)Cc3cn(C)c4ccccc34)cc2C1=O	0.1	.	.	.	.
Cc1ccccc1S(=O)(=O)N1C[C@H](O)COC[C@H]2O[C@H](CC(=O)N3CCN(C)CC3)CC[C@@H]21	0.6	.	.	.	.
Cc1noc(C)c1S(=O)(=O)Nc1ccc2c(c1)C(=O)N([C@@H](C)CO)C[C@@H](C)[C@@H](CN(C)C(=O)NC(C)C)OCCCC[C@@H](C)O2	0.9	.	.	.	.
CC(=O)Oc1ccc(C2=NN(c3ccccc3)C(c3ccccc3)C2)cc1 (stereo unspecified)	-0.1	-3.6	128.9*	7.4	-3.2
Cc1ccc(C(=O)c2sc3c(c2N)c(=O)[nH]c(=O)n3CCc2ccccc2)cc1	.	160.4*	1.0	-3.8	12.2
Cc1ccc2oc(C(=O)N(Cc3ccncc3)CC3CCCO3)c(C)c2c1 (stereo unspecified)	0.1	18.4	-0.6	1.7	7.5
CC(/C=N/n1c(-c2n[nH]c3c2CCC3)n[nH]c1=S)=C\c1ccco1	4.9	-3.5	0.9	-9.7	44.8*
CC(Oc1ccccc1Cl)C(=O)Nc1ccc(S(=O)(=O)Nc2nccs2)cc1 (stereo unspecified)	2.3	14.5	2.7	0.6	0.3
O=[N+]([O-])c1cccc(/C=N\N=C2c3ccccc3-c3ccccc32)c1O	-0.6	-9.4	0.4	-4.2	-1.9
CO[C@@H]1CN(C)C(=O)c2cc(NS(=O)(=O)c3ccc(-c4ccccc4)cc3)ccc2OC[C@@H](C)NC[C@@H]1C	0.0	.	.	.	.
Cc1c(O)ccc2c(=O)c(-c3nncn3-c3ccccc3)coc12	0.0	-4.6	1.8	13.4	6.6
COc1ccc(S(=O)(=O)NCCc2ccccn2)cc1	1.0	9.7	-1.4	-0.1	-8.5
O=C(Nc1nnc(SCc2ccc(F)cc2)s1)c1ccco1	.	14.1	1.0	6.1	41.0*
Cc1noc(NS(=O)(=O)c2ccc(NC(=O)c3cnc4n(c3=O)CCS4)cc2)c1C	.	-4.1	-4.3	-1.7	34.1*
CCOc1cc(/C=C2\NC(=O)NC2=O)ccc1OC(C)C(=O)O (stereo unspecified)	2.7	0.2	-0.9	-4.2	47.2*
COc1cc(/C=C2/S/C(=N/S(=O)(=O)Cc3ccccc3)NC2=O)c([N+](=O)[O-])cc1OC	-2.0	8.8	-3.0	-2.5	33.8*
CC(C)(C)c1csc(NC(=O)c2ccncc2)n1	3.1	-0.4	-2.8	4.7	12.7

Screening results from PubChem BioAssay.
